In PubChem BioAssay (NCI):
This is part of a sample that, as a whole, favours compounds with a hit. Of some 83,000 tested, about 20% had one in any assay.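 48-hour exposure, single concentration, 96-well plates; percent growth endpoint where 0 means no net growth. Active: below 10.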 The source made the active and inactive calls.

Legend:
Experiment in all cases: NCI-60 one-dose screen, 48 h (100 = growth as untreated, 0 = no growth, -100 = all killed)
Conditions in all cases: 10 µM unless noted
HCT-15 colon = test system: HCT-15 colon
HT29 colon = test system: HT29 colon
SNB-75 CNS = test system: SNB-75 CNS
SNB-19 CNS = test system: SNB-19 CNS
U251 CNS = test system: U251 CNS
PC-3 prostate = test system: PC-3 prostate
SK-MEL-5 melanoma = test system: SK-MEL-5 melanoma
UACC-62 melanoma = test system: UACC-62 melanoma
LOX IMVI melanoma = test system: LOX IMVI melanoma
SK-MEL-28 melanoma = test system: SK-MEL-28 melanoma
EKVX NSCLC = test system: EKVX NSCLC
SN12C renal = test system: SN12C renal
UO-31 renal = test system: UO-31 renal
TK-10 renal = test system: TK-10 renal
ACHN renal = test system: ACHN renal
A498 renal = test system: A498 renal
CCRF-CEM leukemia = test system: CCRF-CEM leukemia
MOLT-4 leukemia = test system: MOLT-4 leukemia
SK-MEL-2 melanoma = test system: SK-MEL-2 melanoma
CAKI-1 renal = test system: CAKI-1 renal

Measured: growth

Cc1nccc2c3ccc(OCc4cn(-c5ccc(Cl)cc5)nn4)cc3n(CCCc3ccccc3)c12
active: SNB-75 CNS -45.1% | UACC-62 melanoma -62% | LOX IMVI melanoma 0.291% | SK-MEL-28 melanoma -34.3% | SN12C renal 6.96% | UO-31 renal -87.1% | TK-10 renal -16.1% | ACHN renal -20.4% | CCRF-CEM leukemia 2.43%
inactive: HCT-15 colon 45.7% | HT29 colon 11.1% | SNB-19 CNS 63% | U251 CNS 25.3% | PC-3 prostate 16.3% | SK-MEL-5 melanoma 68.3% | EKVX NSCLC 66.3% | A498 renal 87.5% | MOLT-4 leukemia 18.2%

COc1cc(C(=O)/C=C/c2c(C)n([O-])c3ccc(Cl)cc3[n+]2=O)cc(OC)c1OC
inactive: HCT-15 colon 29.6% | HT29 colon 62.8% | SNB-75 CNS 60.4% | SNB-19 CNS 99.8% | U251 CNS 61.4% | PC-3 prostate 46.7% | UACC-62 melanoma 60.4% | LOX IMVI melanoma 65.8% | SK-MEL-28 melanoma 80.8% | SK-MEL-2 melanoma 59.6% | EKVX NSCLC 80.9% | SN12C renal 56.3% | UO-31 renal 43% | TK-10 renal 46.1% | ACHN renal 53.5% | A498 renal 100%
active: CCRF-CEM leukemia -30.6% | MOLT-4 leukemia 6.41%

C(=N\Nc1ncc(-c2cc3cc4c(cc3o2)OCO4)s1)/c1c[nH]c2ccccc12
active: HCT-15 colon 6.56% | SNB-75 CNS -0.264% | SNB-19 CNS 3.35% | U251 CNS -10% | PC-3 prostate 1.87% | SK-MEL-5 melanoma 5.79% | UACC-62 melanoma 1.76% | LOX IMVI melanoma -94% | SN12C renal -12.3% | UO-31 renal -96.5% | ACHN renal -31.4% | CAKI-1 renal -43.3% | A498 renal -3.19% | CCRF-CEM leukemia 2.87% | MOLT-4 leukemia -23.8%
inactive: HT29 colon 23.2% | SK-MEL-28 melanoma 30.9% | TK-10 renal 22.7%

O=C1c2ccccc2C(=O)c2c(NCCN=Cc3ccccc3O)cccc21
inactive: HCT-15 colon 40.7% | HT29 colon 32.4% | SNB-75 CNS 68.4% | SNB-19 CNS 65.3% | U251 CNS 60.5% | PC-3 prostate 66.7% | UACC-62 melanoma 62.8% | LOX IMVI melanoma 21.3% | SK-MEL-28 melanoma 91.7% | SK-MEL-2 melanoma 108% | EKVX NSCLC 56% | SN12C renal 50.3% | UO-31 renal 39.3% | TK-10 renal 68.5% | ACHN renal 30.9% | A498 renal 35.1% | CCRF-CEM leukemia 59%
active: CAKI-1 renal -10.3% | MOLT-4 leukemia -16.4%

CCCCCCOc1ccc(C(=N)N(CCCC)CCCC)c2ccccc12
active: HCT-15 colon -82.1% | HT29 colon -83.2% | SNB-75 CNS -98.9% | SNB-19 CNS -88.9% | U251 CNS -77.7% | PC-3 prostate -84.2% | UACC-62 melanoma -86% | LOX IMVI melanoma -92.6% | SK-MEL-28 melanoma -94.3% | SK-MEL-2 melanoma -85.6% | EKVX NSCLC -75.4% | SN12C renal -86.5% | UO-31 renal -93.9% | TK-10 renal -92.4% | ACHN renal -92% | CAKI-1 renal -83.7% | CCRF-CEM leukemia -12.8% | MOLT-4 leukemia -38.4%

COc1cc(NCCCN(CC(C)C)C2CCCC2)c2ncccc2c1
inactive: HCT-15 colon 63.6% | HT29 colon 71.8% | SNB-75 CNS 71% | SNB-19 CNS 84.6% | U251 CNS 76.6% | PC-3 prostate 59.4% | UACC-62 melanoma 73.6% | LOX IMVI melanoma 58.7% | SK-MEL-28 melanoma 71.2% | SK-MEL-2 melanoma 100% | EKVX NSCLC 89.9% | SN12C renal 61.9% | UO-31 renal 51% | TK-10 renal 93.6% | ACHN renal 41.7% | CAKI-1 renal 76% | A498 renal 37.1% | CCRF-CEM leukemia 54.1% | MOLT-4 leukemia 71%

CCCCCCNC(=O)Oc1ccc(/C(=C(/CC)Cc2ccccc2)c2ccc(OCCN(CC)CC)cc2)cc1
inactive: SNB-75 CNS 78.8% | SNB-19 CNS 69.2% | U251 CNS 43.2% | PC-3 prostate 51.6% | SK-MEL-5 melanoma 51.2% | UACC-62 melanoma 87.6% | LOX IMVI melanoma 80.1% | SK-MEL-28 melanoma 80.8% | SN12C renal 73.5% | UO-31 renal 58% | TK-10 renal 93.1% | ACHN renal 89.4% | CAKI-1 renal 91% | CCRF-CEM leukemia 45.4% | MOLT-4 leukemia 35.2%
active: HCT-15 colon 5.48% | HT29 colon -24.3%

CCOC(=O)Oc1c(OC)cc(C(=O)O[C@@H]2C[C@@H]3CN4CCc5c([nH]c6cc(OC)ccc56)[C@H]4C[C@@H]3[C@H](C(=O)OC)[C@H]2OC)cc1OC
active: CCRF-CEM leukemia -10.8% | MOLT-4 leukemia 7.97%
inactive: HCT-15 colon 44.1% | HT29 colon 36.7% | SNB-75 CNS 91.1% | SNB-19 CNS 75.5% | U251 CNS 49.4% | PC-3 prostate 35% | UACC-62 melanoma 87.8% | LOX IMVI melanoma 14.4% | SK-MEL-28 melanoma 83.2% | SK-MEL-2 melanoma 105% | EKVX NSCLC 64.6% | SN12C renal 60% | UO-31 renal 80.2% | TK-10 renal 99.7% | ACHN renal 66.5% | CAKI-1 renal 65.5%

CCN(CC)CCSCCCNc1c(C)cnc2cc(Cl)ccc12
inactive: HCT-15 colon 76.7% | HT29 colon 54.9% | SNB-75 CNS 85.4% | SNB-19 CNS 104% | U251 CNS 84% | PC-3 prostate 85.1% | UACC-62 melanoma 93.9% | LOX IMVI melanoma 79.5% | SK-MEL-28 melanoma 87% | SK-MEL-2 melanoma 143% | EKVX NSCLC 87.4% | SN12C renal 82.7% | UO-31 renal 54.9% | TK-10 renal 118% | ACHN renal 94.6% | CAKI-1 renal 90.5% | A498 renal 71.4% | CCRF-CEM leukemia 80.6% | MOLT-4 leukemia 70.4%

O=C(Cc1ccc(/C=C/C(=O)c2ncc[nH]2)cc1)Nc1ccc(C(F)(F)F)cc1
inactive: SNB-75 CNS 43.6% | SNB-19 CNS 15.3% | PC-3 prostate 36.6% | SK-MEL-5 melanoma 47.7% | UACC-62 melanoma 46.5% | SK-MEL-28 melanoma 67.3% | SN12C renal 29.5% | TK-10 renal 87.5% | ACHN renal 56% | CAKI-1 renal 68.7%
active: HCT-15 colon -51.6% | HT29 colon -32.5% | U251 CNS -88.8% | LOX IMVI melanoma -80% | UO-31 renal -41.7% | CCRF-CEM leukemia -9.03% | MOLT-4 leukemia 6.36%

C=C1C(=O)O[C@H]2[C@H]1CC/C(CNC(=O)/C=C/c1ccc(Br)cc1)=C\CC[C@@]1(C)O[C@@H]21
inactive: SNB-75 CNS 48.9% | SNB-19 CNS 15.9%
active: HCT-15 colon -64.2% | HT29 colon -74.5% | U251 CNS -28.3% | PC-3 prostate -55.2% | UACC-62 melanoma -93.5% | LOX IMVI melanoma -95.2% | SK-MEL-28 melanoma -66.1% | SK-MEL-2 melanoma -18% | EKVX NSCLC -47.8% | SN12C renal -66.5% | UO-31 renal -98.2% | TK-10 renal -67.9% | ACHN renal -58.6% | CAKI-1 renal -91.8% | CCRF-CEM leukemia -2.6% | MOLT-4 leukemia -22.7%

CCCCCCCCCCCCCCCC(=O)OC[C@@]1(O)C[C@@]23CC[C@@H]4C(C)(C)[C@H](O)CC[C@@]4(C)[C@@H]2CC[C@H]1C3
inactive: HCT-15 colon 107% | HT29 colon 104% | SNB-75 CNS 99.6% | SNB-19 CNS 96.7% | U251 CNS 107% | PC-3 prostate 100% | UACC-62 melanoma 100% | LOX IMVI melanoma 103% | SK-MEL-28 melanoma 110% | SK-MEL-2 melanoma 104% | EKVX NSCLC 100% | SN12C renal 96% | UO-31 renal 92.4% | TK-10 renal 101% | ACHN renal 108% | A498 renal 105% | CCRF-CEM leukemia 100% | MOLT-4 leukemia 101%

CN1CCN(C(=O)OCc2nc3c(N4CCOCC4)nc(-c4ccccc4)nc3n2C)CC1
inactive: SNB-19 CNS 30.3%
active: HCT-15 colon -59.9% | HT29 colon -29.1% | SNB-75 CNS -6.43% | U251 CNS -54.2% | PC-3 prostate -62.3% | UACC-62 melanoma -95.9% | LOX IMVI melanoma -91.4% | SK-MEL-28 melanoma -95.5% | SK-MEL-2 melanoma -59.9% | EKVX NSCLC -76.7% | SN12C renal -86.8% | UO-31 renal -100% | TK-10 renal -70.1% | ACHN renal -100% | CCRF-CEM leukemia -6.94% | MOLT-4 leukemia -6.95%

O=C(O)c1ccc[n+](CC(=O)N2CCN(c3cc4c(cc3F)c(=O)c(C(=O)O)cn4C3CC3)CC2)c1
inactive: HCT-15 colon 73.4% | HT29 colon 92.9% | SNB-75 CNS 79.4% | SNB-19 CNS 87.1% | U251 CNS 74.7% | PC-3 prostate 87.3% | SK-MEL-5 melanoma 91.7% | UACC-62 melanoma 48.9% | LOX IMVI melanoma 30.2% | SK-MEL-28 melanoma 60.4% | EKVX NSCLC 107% | SN12C renal 29.4% | UO-31 renal 71.8% | TK-10 renal 112% | ACHN renal 72.8% | CAKI-1 renal 92.8% | MOLT-4 leukemia 12.6%
active: CCRF-CEM leukemia -25.6%

O=C(N/N=C/c1cccnc1)c1ccccc1Nc1cccc(C(F)(F)F)c1
inactive: HCT-15 colon 71.7% | HT29 colon 91.7% | SNB-75 CNS 83% | SNB-19 CNS 84.8% | U251 CNS 92.1% | PC-3 prostate 88.8% | UACC-62 melanoma 102% | LOX IMVI melanoma 78.6% | SK-MEL-28 melanoma 85.5% | SK-MEL-2 melanoma 101% | EKVX NSCLC 89.2% | SN12C renal 159% | UO-31 renal 76.4% | TK-10 renal 97.2% | ACHN renal 100% | CAKI-1 renal 79.6% | A498 renal 75.6% | MOLT-4 leukemia 62.7%
active: CCRF-CEM leukemia -52.4%

N#CSCC1CC(O)(c2ccccc2)C(c2ccccc2)C(c2ccc(F)cc2)O1 (stereo unspecified)
active: HT29 colon 0.506% | LOX IMVI melanoma -1.61% | SK-MEL-28 melanoma -15.5% | SN12C renal -26.9% | TK-10 renal 0.365% | MOLT-4 leukemia -22%
inactive: HCT-15 colon 42.6% | SNB-75 CNS 62.6% | SNB-19 CNS 76.8% | U251 CNS 32.4% | PC-3 prostate 15.9% | UACC-62 melanoma 41.2% | SK-MEL-2 melanoma 53.6% | UO-31 renal 11.2% | ACHN renal 25.2% | CCRF-CEM leukemia 12.2%

NC(=O)c1cccc(-c2ccccc2N2CCCCC2)c1
inactive: HCT-15 colon 101% | HT29 colon 95.2% | SNB-75 CNS 99.7% | SNB-19 CNS 93% | U251 CNS 98.3% | PC-3 prostate 83.9% | UACC-62 melanoma 85% | LOX IMVI melanoma 98.5% | SK-MEL-28 melanoma 98.6% | SK-MEL-2 melanoma 103% | EKVX NSCLC 97.2% | SN12C renal 93.6% | UO-31 renal 82.4% | TK-10 renal 103% | ACHN renal 95.3% | CAKI-1 renal 83% | A498 renal 95.3% | CCRF-CEM leukemia 89.7% | MOLT-4 leukemia 91.1%
